Measurements published in PubChem BioAssay (NCATS).
Records with an inconclusive call do not appear. Unmarked numbers belong to inactive results. Activity calls are given as the source filed them. The call rests on the fitted dose curve; in most records, active means well fitted inhibition curve with a large enough effect; inconclusive means small, poorly fitted or top-dose-only effect; inactive means flat fitted curve, though single readings scatter.

Assay: BET inhibitor-based combinations targeting novel dependencies in MECOM-rearranged (r) AML: AML-194 cell line (AID 2202237; further: nearly all actives have a fitted effect of over 40% in size;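 on viability (% of control): plate controls were vehicle wells for no effect and wells without cells for full effect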)
Conditions: AML-194 (MECOM-r AML) viability, CellTiter-Glo, 48 h; series mostly up to 46 µM
Outline: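 Luminescent ATP readout (CellTiter-Glo) after 48 hr drug exposure gives viability. Curves span 11 concentrations and are normalized to DMSO and empty wells. Activity is reported as area under the curve and its Z-transform within each cell line.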
Potency means the concentration at half of the fitted maximal effect.

Structure (SMILES)	Potency	viability (% of control)
C=CCN1C[C@H](C(=O)N(CCCN(C)C)C(=O)NCC)CC2c3cccc4[nH]cc(c34)C[C@H]21 (some centres undefined)	inactive	
COC1CC(C(=O)c2ccc3c(N)ncc(-c4ccc(-c5cnn(C)c5)cc4)c3n2)C1 (centres undefined)	11.8 µM (active)	
CCC(C)CNCC(=O)N1CCc2sccc2C1c1cccc(C)n1 (centres undefined)	inactive	
COc1ccc2c(c1OC)C(=O)OC2[C@H]1c2c(cc3c(c2OC)OCO3)CCN1C (some centres undefined)	20.9 µM (active)	
C[C@H]1CNCCCN1S(=O)(=O)c1cccc2cncc(F)c12	inactive	
CCCC[C@@H](C=O)NC(=O)[C@H](CC(C)C)NC(=O)OCc1ccccc1	inactive	
Cc1ccc(NC(=O)NCc2ccc3c(c2)CN(C2CCC(=O)NC2=O)C3=O)cc1Cl (centres undefined)	0.0019 µM (active)	
C[C@@H]1CC(=O)Nc2cccc(-c3ccc4c(c3)c(-c3cnn(C)c3)nn4C)c2N1	6.61 µM (active)	
COc1cc2c(cc1OC)CN(CCc1ccc(-n3nnc(-c4cc(OC)c(OC)cc4NC(=O)c4cc(=O)c5ccccc5o4)n3)cc1)CC2		95.7% [at 0.315 µM]
O=C(O)CNC(=O)c1ncc(-c2cccc(Cl)c2)cc1O	inactive	
CCC(=O)O[C@]1(C(=O)CO)CC[C@H]2[C@@H]3CCC4=CC(=O)CC[C@]4(C)[C@H]3CC[C@@]21C	inactive	
CCCCCCCOc1ccc(CCC(N)(CO)CO)cc1C(F)(F)F	14.8 µM (active)	
C[C@@H]1C(=O)OC2[C@H](O)[C@]34[C@H]5C[C@@H](C(C)(C)C)[C@]36[C@@H](OC(=O)[C@@H]6O)O[C@@]4(C(=O)O5)[C@]21O (some centres undefined)	inactive	
Fc1cccc(-n2cnc3c(NCc4nc5c(F)c(F)ccc5[nH]4)nc(N4CCOCC4)nc32)c1	0.372 µM (active)	
CN1CCN(C(=O)[C@H]2[C@@H](C(=O)O)[C@H]3CC[C@@H]2O3)CC1		96.1% [at 8.46 µM]
Cn1cc(/C=C/C(=O)c2cccc(F)c2)cc1/C=C/C(=O)NO	11.8 µM (active)	
Cc1c(F)cccc1NC(=O)Nc1ccc(Cl)c(S(=O)(=O)[C@H]2CCCNC2)c1O	inactive	
Cc1ccc(C(=O)N(CCCN)[C@@H](c2nc3cc(Cl)ccc3c(=O)n2Cc2ccccc2)C(C)C)cc1	0.0468 µM (active)	
C[C@]12CCC3=C4CCC(=O)C=C4CC[C@H]3[C@@H]1CC[C@@]2(O)CC#N	inactive	
c1ccc2[nH]c(-c3cscn3)nc2c1	18.6 µM (active)	
C[C@H](NC(=O)c1c(N)nn2cccnc12)c1cc2cccc(C#Cc3cnn(C)c3)c2c(=O)n1-c1ccccc1	7.23 µM (active)	
Cc1c(C(=O)Nc2ccc(Oc3ccnc4[nH]cc(-c5ccccc5)c34)c(F)c2)c(=O)n(-c2ccc(F)cc2)n1C	1.66 µM (active)	
CCNCCc1ccc(CN(CC)c2cc(OC)ccc2[C@@H]2CCc3cc(O)ccc3C2)cc1	8.33 µM (active)	
COC(=O)Nc1nc2ccc(C(=O)c3ccccc3)cc2[nH]1	0.332 µM (active)	
COc1cc2c(NC3CCN(C)CC3)nc(N3CCCN(C)CC3)nc2cc1OCCCN(C)C	inactive	
CCS(=O)(=O)N1CCC(C(C)n2c(C)c(C(=O)NCc3c(OC)cc(C)[nH]c3=O)c3ccccc32)CC1 (centres undefined)	inactive	
CC#CC(=O)N1CC[C@@H](n2c(=O)n(-c3ccc(Oc4ccccc4)cc3)c3c(N)ncnc32)C1	inactive	
COC(=O)[C@@H]1CC2=CC(=O)CC[C@]2(C)[C@@]23O[C@@H]2C[C@@]2(C)[C@@H](CC[C@@]24CCC(=O)O4)[C@H]13	inactive	
CNC(=O)c1c(C)oc2cc(Oc3ncnc4cc(OC)c(OC)cc34)ccc12	inactive	
